# From PubChem BioAssay AID1259420 (Broad Institute, 2018)
# About 250 (25%) of roughly 1,000 compounds were called active. Another 31% or so got no clear call; they are omitted. Only a sample is shown. Entries with a potency or affinity are not part of this list. Unmarked numbers belong to inactive results. How the calls were made is not given here. Numbered stars: 1 amine (or outer) side, 2 acyl side, 3 side chain; on linkers, the order of the positions; unused ones are H or OH. Bridge positions count the residues as written; N and C are the ends. Square brackets hold non-standard residues; d marks the D form. Side chains are listed from the residue outwards. Peptide text beside a SMILES is read from it. * marks the point of attachment. ξ: configuration not given here. Ethylenediamine = C(CN[*:2])N[*:1]; Heptanoyl(6-Me) = CC(C)CCCCC(=O)*; Hyp = O=C(O)[C@@H]1C[C@@H](O)CN1; Phg = N[C@H](C(=O)O)c1ccccc1; CO = O=C([*:1])[*:2]; ξDab = NCCC(N)C(=O)O; ξT = CC(O)C(N)C(=O)O; Bn = c1ccc(C*)cc1
# Assay: T. gondii intracellular growth, IFN-gamma absent, dose response, cell-based (AID 1259420);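 further: host cells were HeLa; final incubation lasted 72 hours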
# Details: Toxoplasma gondii growth in host cells, no IFN-gamma
smiles,measurement,setting,value
CC(=O)O[C@H]1C[C@@H](OC(C)=O)C(C)(C)C2C[C@@H](OC(C)=O)[C@@]3(C)C4=CC(=O)O[C@@H](c5ccoc5)[C@]4(C)CCC3[C@]21C (stereo not given in full),max activity,at 19.5 µM unless noted,-6.69% [at 0.16 µM]
O=C(C[C@@H]1CC[C@@H]2[C@H](COC[C@H](O)CN2C(=O)c2cc(Cl)cc(Cl)c2)O1)N1CCc2ccccc2C1,max activity,at 19.5 µM unless noted,9.95%
C/C=C/c1ccc(C2[C@@H]3CN(Cc4cccc(OC)c4)C[C@H]2N3)cc1 (stereo not given in full),max activity,at 19.5 µM unless noted,25.8% [at 1.2 µM]
O=C(Nc1cccc(F)c1)N1CCCCN2[C@@H](CO)[C@@H](c3ccc(C#Cc4cccnc4)cc3)[C@@H]2C1,max activity,at 19.5 µM unless noted,16.4% [at 0.6 µM]
O=C(Nc1cccc(F)c1)N1CCCCN2[C@H](C1)[C@H](c1ccc(C#Cc3cccnc3)cc1)[C@@H]2CO,max activity,at 19.5 µM unless noted,-11.5% [at 21 µM]
CC(C)CCN1Cc2c(C(=O)Nc3cccc(F)c3)ncn2-c2ccccc2S1(=O)=O,max activity,at 19.5 µM unless noted,27% [at 10 µM]
COc1ccccc1NC(=O)N1CC(=O)N2[C@H](C1)[C@@H](c1ccc(C#CC(C)C)cc1)[C@@H]2CO,max activity,at 19.5 µM unless noted,-5.1% [at 5 µM]
OC[C@@H]1Nc2ccc(C#Cc3ccc(F)cc3)cc2[C@@H]2[C@H]1CCN2Cc1ccc2c(c1)OCO2,max activity,at 19.5 µM unless noted,6.67% [at 1.2 µM]
O=C(c1ccc2c(c1)OCO2)N1CC[C@@H]2[C@H](CO)Nc3ccc(C#Cc4ccccc4)cc3[C@@H]21,max activity,at 19.5 µM unless noted,15.9%
N#Cc1ccc(-c2ccc([C@@H]3[C@H]4CNC[C@@H]3N4Cc3ccc4c(c3)OCO4)cc2)cc1,max activity,at 19.5 µM unless noted,27.3% [at 10 µM]
COCCO[C@H]1CCN(Cc2c(C)noc2C)[C@H]1Cc1ccccc1,max activity,at 19.5 µM unless noted,-15.1% [at 10 µM]
NCCCC[C@@H]1NC(=O)[C@@H](Cc2c[nH]c3ccccc23)NC(=O)[C@H](c2ccccc2)NC(=O)[C@@H]2C[C@@H](OC(=O)NCCN)CN2C(=O)[C@H](Cc2ccccc2)NC(=O)[C@H](Cc2ccc(OCc3ccccc3)cc2)NC1=O (cyclo([Hyp]([CO-Ethylenediamine])[Phg][dW]KY(Bn)F)),max activity,at 19.5 µM unless noted,-6.82% [at 1.2 µM]
CCCCC[C@H](CC(=O)NO)C(=O)N[C@H](C(=O)N1CCC[C@H]1CO)C(C)C,max activity,at 19.5 µM unless noted,-4.64% [at 1.2 µM]
O=C(C[C@H]1CC[C@H]2[C@@H](COC[C@@H](O)CN2Cc2ccc(Oc3ccccc3)cc2)O1)N1CCN(c2ccccc2)CC1,max activity,at 19.5 µM unless noted,-8.77% [at 10 µM]
Nc1c(-c2nnc(-c3ccccc3)o2)sc2nc(-c3ccccc3)cc(-c3ccccc3)c12,max activity,at 19.5 µM unless noted,-6.07% [at 0.6 µM]
CCN(CC)CCOC(=O)C(c1ccccc1)C1CCCCC1 (stereo not given),max activity,at 19.5 µM unless noted,16.1% [at 10 µM]
COc1ccc(Cc2nnc(NC(=O)CC(C)C)s2)cc1,max activity,at 19.5 µM unless noted,16.7% [at 10 µM]
COCC12CCCOC1CCN(S(=O)(=O)c1cn(C)cn1)C2 (stereo not given),max activity,at 19.5 µM unless noted,-11.3% [at 2.6 µM]
CC(C)C#Cc1ccc([C@@H]2[C@@H](CO)N3C(=O)CN(S(=O)(=O)c4ccccc4)C[C@H]23)cc1,max activity,at 19.5 µM unless noted,8.39%
Cc1ccc(S(=O)(=O)N2CC[C@@H]3[C@H](CO)Nc4ccc(-c5cccc(C(=O)N(C)C)c5)cc4[C@@H]32)cc1,max activity,at 19.5 µM unless noted,15.5%
O=C(C[C@H]1CC[C@@H]2[C@H](COC[C@H](O)CN2C(=O)c2cc(Cl)cc(Cl)c2)O1)N1CCc2ccccc2C1,max activity,at 19.5 µM unless noted,6.12% [at 2.6 µM]
c1ccc(-c2ccc([C@H]3[C@H]4CNC[C@@H]3N4Cc3cc(-c4ccccc4)on3)cc2)cc1,max activity,at 19.5 µM unless noted,21.8% [at 21 µM]
COc1ccc(S(=O)(=O)N(C)C[C@H]2Oc3c(NC(=O)c4nc5ccccc5s4)cccc3C(=O)N([C@@H](C)CO)C[C@H]2C)cc1,max activity,at 19.5 µM unless noted,5.87% [at 5 µM]
Cc1ccc(S(=O)(=O)Nc2ccc3c(c2)C(=O)N([C@@H](C)CO)C[C@H](C)[C@H](CN(C)Cc2ccc(C(F)(F)F)cc2)O3)cc1,max activity,at 19.5 µM unless noted,18.3%
OC[C@@H]1[C@@H](c2ccc(-c3cccc(F)c3)cc2)[C@@H]2CN(Cc3cncnc3)CCCCN12,max activity,at 1.2 µM,-7.4%
same,max activity,at 19.5 µM,16.1%
Cc1ccc(CN2CC[C@H]3CO[C@@H](CNC(=O)C4CC4)[C@@H]3C2)cc1,max activity,at 19.5 µM unless noted,-26.4% [at 10 µM]
CC(C)CCCCC(=O)NC(CCN)C(=O)NC(C(=O)NC(CCN)C(=O)NC1CCNC(=O)C(C(C)O)NC(=O)C(CCN)NC(=O)C(CCN)NC(=O)[C@H](CC(C)C)NC(=O)[C@@H](CC(C)C)NC(=O)C(CCN)NC1=O)C(C)O (stereo partly drawn) ({Heptanoyl(6-Me)}-[ξDab][ξT][ξDab][ξDab][ξDab][dL]L[ξDab][ξDab][ξT]; lactam 4-C),max activity,at 19.5 µM unless noted,-5.41% [at 2.6 µM]
O=C(C1CCCCC1)N1[C@@H](CO)[C@@H]2c3ccccc3N(S(=O)(=O)c3ccccc3)C[C@@H]21,max activity,at 19.5 µM unless noted,7.57%
O=C(NC1CCCC1)N1[C@@H]2CNC[C@H]1C2c1ccc(-c2cccnc2)cc1 (stereo not given in full),max activity,at 19.5 µM unless noted,-14.9% [at 10 µM]
CN(C)C(=O)c1cccc(-c2ccc3c(c2)[C@H]2[C@H](CCN2C(=O)Cc2ccccc2)[C@@H](CO)N3)c1,max activity,at 19.5 µM unless noted,-6.17% [at 10 µM]
CN(C)C(=O)c1cccc(-c2ccc3c(c2)[C@@H]2[C@@H](CCN2C(=O)Cc2ccccc2)[C@H](CO)N3)c1,max activity,at 19.5 µM unless noted,13.7% [at 21 µM]
O=C(Cc1cccnc1)N1CC(=O)N2[C@@H](CO)[C@H](c3ccc(C#CC4CCCCC4)cc3)[C@@H]2C1,max activity,at 19.5 µM unless noted,-4.29% [at 10 µM]
CC(C)NC(=O)N1CC(=O)N2[C@H](C1)[C@@H](c1ccc(/C=C/c3ccccc3)cc1)[C@@H]2CO,max activity,at 19.5 µM unless noted,11.9% [at 5 µM]
CN(C)C(=O)c1cc2c(nc1NCC1CC1)CCN(Cc1ccccn1)CC2,max activity,at 19.5 µM unless noted,-6.11% [at 10 µM]
CC(C)CN(C[C@@H](O)[C@H](Cc1ccccc1)NC(=O)O[C@H]1CO[C@H]2OCC[C@H]21)S(=O)(=O)c1ccc(N)cc1,max activity,at 19.5 µM unless noted,6.05% [at 1.2 µM]
O=C(C1CC1)N1C[C@@H]2N[C@H](C1)C2c1ccc(/C=C/c2ccccc2)cc1 (stereo not given in full),max activity,at 19.5 µM unless noted,27.3%
COc1ccc(-c2ccc(C3[C@@H]4CN(C(=O)c5cnccn5)C[C@H]3N4)cc2)cc1 (stereo not given in full),max activity,at 19.5 µM unless noted,19.9%
COc1ccccc1-c1ccc(C2[C@@H]3CN(C(=O)c4ccncc4)C[C@H]2N3)cc1 (stereo not given in full),max activity,at 19.5 µM unless noted,-11% [at 5 µM]
Cc1csc([C@H]2C[C@H]3CCN(C(=O)c4cnccn4)C[C@@H]3O2)n1,max activity,at 19.5 µM unless noted,-12.1%
CC(C)CNC(=O)c1cc(-c2ccn(CC3CC3)n2)n2ccccc12,max activity,at 19.5 µM unless noted,21.6%
Cc1ccc(S(=O)(=O)N2CCC3(CC2)OC(C(=O)N(C)C)Cn2ccnc23)cc1 (stereo not given),max activity,at 19.5 µM unless noted,-17%
O=C(NC1CCCC1)N1CC[C@H]2CN(Cc3cccc(Cl)c3)S(=O)(=O)[C@@H]2CC1,max activity,at 19.5 µM unless noted,-17.4%
CN(C)C(=O)CN1C[C@@H]2CCN(C(=O)Nc3ccccc3Cl)CC[C@H]2S1(=O)=O,max activity,at 19.5 µM unless noted,7.52% [at 2.6 µM]
CC(C)n1c(C(=O)N2CCN(c3ccncc3)CC2)cc2c1c1ccccc1n2C,max activity,at 19.5 µM unless noted,37.4%
COc1ccccc1C#Cc1ccc([C@@H]2[C@H](CO)N3CCCCN(C(=O)C4CCC4)C[C@@H]23)cc1,max activity,at 19.5 µM unless noted,17.3%
CS(=O)(=O)N1CCO[C@@H]2CN(C(=O)Cc3ccccn3)CC[C@H]2C1,max activity,at 19.5 µM unless noted,-18.9% [at 1.2 µM]
Cn1c([N+](=O)[O-])cnc1COC(N)=O,max activity,at 19.5 µM unless noted,-13.4% [at 0.6 µM]
N#C[C@H]1N[C@@H](CO)[C@@H]1c1ccc(C#CC2CCCCC2)cc1,max activity,at 19.5 µM unless noted,28% [at 21 µM]
C=CC[C@@H]1CC=C[C@@H](C)N1C(=O)CCn1c(C)cc(C)nc1=O,max activity,at 0.16 µM,10.8%
same,max activity,at 10 µM,-10.5%
Oc1[nH]c2ccccc2c1N=Nc1nc(Nc2ccccc2)nc(N2CCOCC2)n1,max activity,at 19.5 µM unless noted,-17.4% [at 5 µM]
COc1cccc(-c2ccc3c(c2)[C@H]2[C@H](CCN2S(=O)(=O)c2ccccc2F)[C@H](CO)N3)c1,max activity,at 19.5 µM unless noted,10%
O=C(c1cnccn1)N1CC(=O)N2[C@H](C1)[C@H](c1ccc(/C=C/c3ccccc3)cc1)[C@@H]2CO,max activity,at 19.5 µM unless noted,11.5% [at 0.16 µM]
O=S1(=O)c2ccccc2OCC2(CCN(Cc3ccc(F)cc3)CC2)CN1CC1CC1,max activity,at 19.5 µM unless noted,28.5%
COCC#Cc1ccc([C@H]2[C@H](CO)N3CCCCN(C(=O)NC4CCCC4)C[C@@H]23)cc1,max activity,at 19.5 µM unless noted,-13.1% [at 10 µM]
O=C(Nc1ccc2c(c1)OCO2)N1C[C@@H]2N[C@H](C1)C2c1ccc(C=Cc2ccccc2)cc1 (stereo not given in full),max activity,at 19.5 µM unless noted,38% [at 10 µM]
CN1C(=O)c2cc(NC(=O)c3cccc(F)c3)ccc2OC[C@@H]2O[C@H](CC(=O)NCC3CCCCC3)CC[C@@H]21,max activity,at 19.5 µM unless noted,-23.6% [at 10 µM]
CN1C(=O)c2cc(NC(=O)c3cccc(F)c3)ccc2OC[C@H]2O[C@@H](CC(=O)NCC3CCCCC3)CC[C@H]21,max activity,at 0.16 µM,4.44%
same,max activity,at 5 µM,-19.3%
same,max activity,at 19.5 µM,-5.09%
CN1C(=O)c2cc(NC(=O)c3cccc(F)c3)ccc2OC[C@H]2O[C@@H](CC(=O)NCC3CCCCC3)CC[C@@H]21,max activity,at 19.5 µM unless noted,-18% [at 2.6 µM]
CN1C(=O)c2cc(NC(=O)c3cccc(F)c3)ccc2OC[C@@H]2O[C@@H](CC(=O)NCC3CCCCC3)CC[C@@H]21,max activity,at 19.5 µM unless noted,-20.9% [at 2.6 µM]
CC(C)c1cccc(NC(=O)C[C@H]2CC[C@H]3[C@@H](COc4ccc(NS(=O)(=O)c5ccccc5Cl)cc4C(=O)N3C)O2)c1,max activity,at 19.5 µM unless noted,-22.8% [at 10 µM]
COc1cccc(C(=O)Nc2ccc3c(c2)C(=O)N(C)[C@H]2CC[C@@H](CC(=O)N[C@@H](C)c4ccccc4)O[C@H]2CO3)c1,max activity,at 19.5 µM unless noted,8.03% [at 0.3 µM]
